# The supplement of paper PMC4466140
# Experiments:
# Experiment in all cases: SPOT peptide array binding signal intensity (averaged, normalized) (arbitrary units (background-subtracted, floor 0; scale differs between SH3 domains)); higher = stronger binding of the SH3 domain to the peptide
# [1] = molecular target: AgAbp1
# Procedure: (§1)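 GST-tagged SH3 domains from S. cerevisiae (Sc), A. gossypii (Ag), C. albicans (Ca) and S. pombe (Sp) were incubated at 10 ug/ml overnight at 4 C on cellulose SPOT membranes carrying 292 synthetic 15-mer peptides mined from the S. cerevisiae proteome (cysteines replaced by serines). Binding was detected with anti-GST antibody, HRP secondary and chemiluminescence, quantified with Genespotter, and reported as normalized spot intensities averaged over biological replicates.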
# [2] = molecular target: AgBbc1
# Procedure: as §1
# [3] = molecular target: AgBem1-D1
# Procedure: as §1
# [4] = molecular target: AgBzz1-D1
# Procedure: as §1
# [5] = molecular target: AgBzz1-D2
# Procedure: as §1
# [6] = molecular target: AgCyk3
# Procedure: as §1
# [7] = molecular target: AgFus1
# Procedure: as §1
# [8] = molecular target: AgHof1
# Procedure: as §1
# [9] = molecular target: AgHse1
# Procedure: as §1
# [10] = molecular target: AgLsb1
# Procedure: as §1
# [11] = molecular target: AgLsb4
# Procedure: as §1
# [12] = molecular target: AgMyo5
# Procedure: as §1
# [13] = molecular target: AgNbp2
# Procedure: as §1
# [14] = molecular target: AgRvs167
# Procedure: as §1
# [15] = molecular target: AgSho1
# Procedure: as §1
# [16] = molecular target: AgSla1-D1-D2
# Procedure: as §1
# [17] = molecular target: AgSla1-D3
# Procedure: as §1
# [18] = molecular target: CaAbp1-D1
# Procedure: as §1
# [19] = molecular target: CaAbp1-D2
# Procedure: as §1
# [20] = molecular target: CaBbc1
# Procedure: as §1
# [21] = molecular target: CaBem1-D1
# Procedure: as §1
# [22] = molecular target: CaBzz1-D1
# Procedure: as §1
# [23] = molecular target: CaBzz1-D2
# Procedure: as §1
# [24] = molecular target: CaCyk3
# Procedure: as §1
# [25] = molecular target: CaFus1
# Procedure: as §1
# [26] = molecular target: CaHof1
# Procedure: as §1
# [27] = molecular target: CaHse1
# Procedure: as §1
# [28] = molecular target: CaLsb1
# Procedure: as §1
# [29] = molecular target: CaLsb4
# Procedure: as §1
# [30] = molecular target: CaMyo5
# Procedure: as §1
# [31] = molecular target: CaNbp2
# Procedure: as §1
# [32] = molecular target: CaRvs167
# Procedure: as §1
# [33] = molecular target: CaRvs167-3
# Procedure: as §1
# [34] = molecular target: CaSho1
# Procedure: as §1
# [35] = molecular target: CaSla1-D1-D2
# Procedure: as §1
# [36] = molecular target: CaSla1-D3
# Procedure: as §1
# [37] = molecular target: ScAbp1
# Procedure: as §1
# [38] = molecular target: ScBbc1
# Procedure: as §1
# [39] = molecular target: ScBem1-D1
# Procedure: as §1
# [40] = molecular target: ScBzz1-D1
# Procedure: as §1
# [41] = molecular target: ScBzz1-D2
# Procedure: as §1
# [42] = molecular target: ScCyk3
# Procedure: as §1
# [43] = molecular target: ScFus1
# Procedure: as §1
# [44] = molecular target: ScHof1
# Procedure: as §1
# [45] = molecular target: ScHse1
# Procedure: as §1
# [46] = molecular target: ScLsb1
# Procedure: as §1
# [47] = molecular target: ScLsb2
# Procedure: as §1
# [48] = molecular target: ScLsb3
# Procedure: as §1
# [49] = molecular target: ScLsb4
# Procedure: as §1
# [50] = molecular target: ScMyo3
# Procedure: as §1
# [51] = molecular target: ScMyo5
# Procedure: as §1
# [52] = molecular target: ScNbp2
# Procedure: as §1
# [53] = molecular target: ScPex13
# Procedure: as §1
# [54] = molecular target: ScRvs167
# Procedure: as §1
# [55] = molecular target: ScSho1
# Procedure: as §1
# [56] = molecular target: ScSla1-D1-D2
# Procedure: as §1
# [57] = molecular target: ScSla1-D3
# Procedure: as §1
# [58] = molecular target: SpAbp1-D1
# Procedure: as §1
# [59] = molecular target: SpBbc1
# Procedure: as §1
# [60] = molecular target: SpBzz1-D1
# Procedure: as §1
# [61] = molecular target: SpBzz1-D2
# Procedure: as §1
# [62] = molecular target: SpCyk3
# Procedure: as §1
# [63] = molecular target: SpHof1
# Procedure: as §1
# [64] = molecular target: SpHof1-2
# Procedure: as §1
# [65] = molecular target: SpHof1-3
# Procedure: as §1
# [66] = molecular target: SpHse1
# Procedure: as §1
# [67] = molecular target: SpLsb1
# Procedure: as §1
# [68] = molecular target: SpLsb4
# Procedure: as §1
# [69] = molecular target: SpMyo1
# Procedure: as §1
# [70] = molecular target: SpNbp2
# Procedure: as §1
# [71] = molecular target: SpPex13
# Procedure: as §1
# [72] = molecular target: SpRvs167
# Procedure: as §1
# [73] = molecular target: SpSla1-D1-D2
# Procedure: as §1
# [74] = molecular target: SpSla1-D3
# Procedure: as §1
binder,measurement,setting,value
RLPAPPPPPRRGPAP,SPOT peptide array binding signal intensity,[1],51.5
same,SPOT peptide array binding signal intensity,[2],909
same,SPOT peptide array binding signal intensity,[3],140
same,SPOT peptide array binding signal intensity,[4],624
same,SPOT peptide array binding signal intensity,[5],154
same,SPOT peptide array binding signal intensity,[6],3
same,SPOT peptide array binding signal intensity,[7],6
same,SPOT peptide array binding signal intensity,[8],112
same,SPOT peptide array binding signal intensity,[9],28.5
same,SPOT peptide array binding signal intensity,[10],5.25
same,SPOT peptide array binding signal intensity,[11],412
same,SPOT peptide array binding signal intensity,[12],550
same,SPOT peptide array binding signal intensity,[13],7.5
same,SPOT peptide array binding signal intensity,[14],123
same,SPOT peptide array binding signal intensity,[15],4
same,SPOT peptide array binding signal intensity,[16],5
same,SPOT peptide array binding signal intensity,[17],10
same,SPOT peptide array binding signal intensity,[18],150
same,SPOT peptide array binding signal intensity,[19],17
same,SPOT peptide array binding signal intensity,[20],770
same,SPOT peptide array binding signal intensity,[21],1820
same,SPOT peptide array binding signal intensity,[22],3030
same,SPOT peptide array binding signal intensity,[23],1540
same,SPOT peptide array binding signal intensity,[24],326
same,SPOT peptide array binding signal intensity,[25],26.5
same,SPOT peptide array binding signal intensity,[26],39
same,SPOT peptide array binding signal intensity,[27],5.25
same,SPOT peptide array binding signal intensity,[28],≤ 0
same,SPOT peptide array binding signal intensity,[29],560
same,SPOT peptide array binding signal intensity,[30],19.5
NRLRKRLNLPSEISI,SPOT peptide array binding signal intensity,[1],52
same,SPOT peptide array binding signal intensity,[2],2
same,SPOT peptide array binding signal intensity,[3],126
same,SPOT peptide array binding signal intensity,[4],7
same,SPOT peptide array binding signal intensity,[5],9
same,SPOT peptide array binding signal intensity,[6],1
same,SPOT peptide array binding signal intensity,[7],444
same,SPOT peptide array binding signal intensity,[8],45.2
same,SPOT peptide array binding signal intensity,[9],2040
same,SPOT peptide array binding signal intensity,[10],36.2
same,SPOT peptide array binding signal intensity,[11],21.5
same,SPOT peptide array binding signal intensity,[12],≤ 0
same,SPOT peptide array binding signal intensity,[13],74
same,SPOT peptide array binding signal intensity,[14],4.67
same,SPOT peptide array binding signal intensity,[15],26.5
same,SPOT peptide array binding signal intensity,[16],33
same,SPOT peptide array binding signal intensity,[17],5.5
same,SPOT peptide array binding signal intensity,[18],649
same,SPOT peptide array binding signal intensity,[19],307
same,SPOT peptide array binding signal intensity,[20],9.75
same,SPOT peptide array binding signal intensity,[21],2
same,SPOT peptide array binding signal intensity,[22],10
same,SPOT peptide array binding signal intensity,[23],18.2
same,SPOT peptide array binding signal intensity,[24],4
same,SPOT peptide array binding signal intensity,[25],1980
same,SPOT peptide array binding signal intensity,[26],≤ 0
same,SPOT peptide array binding signal intensity,[27],95.2
same,SPOT peptide array binding signal intensity,[28],5.5
same,SPOT peptide array binding signal intensity,[29],14
same,SPOT peptide array binding signal intensity,[30],4.5
same,SPOT peptide array binding signal intensity,[31],286
same,SPOT peptide array binding signal intensity,[32],6.83
same,SPOT peptide array binding signal intensity,[33],48.8
same,SPOT peptide array binding signal intensity,[34],353
same,SPOT peptide array binding signal intensity,[35],16
same,SPOT peptide array binding signal intensity,[36],3
same,SPOT peptide array binding signal intensity,[37],191
same,SPOT peptide array binding signal intensity,[38],2.5
same,SPOT peptide array binding signal intensity,[39],61
same,SPOT peptide array binding signal intensity,[40],21
same,SPOT peptide array binding signal intensity,[41],5.5
same,SPOT peptide array binding signal intensity,[42],140
same,SPOT peptide array binding signal intensity,[43],524
same,SPOT peptide array binding signal intensity,[44],2.5
same,SPOT peptide array binding signal intensity,[45],2410
same,SPOT peptide array binding signal intensity,[46],22.5
same,SPOT peptide array binding signal intensity,[47],≤ 0
same,SPOT peptide array binding signal intensity,[48],57
same,SPOT peptide array binding signal intensity,[49],7
same,SPOT peptide array binding signal intensity,[50],≤ 0
same,SPOT peptide array binding signal intensity,[51],2.5
same,SPOT peptide array binding signal intensity,[52],70
same,SPOT peptide array binding signal intensity,[53],0.5
same,SPOT peptide array binding signal intensity,[54],2.5
same,SPOT peptide array binding signal intensity,[55],662
same,SPOT peptide array binding signal intensity,[56],19.5
same,SPOT peptide array binding signal intensity,[57],12.5
same,SPOT peptide array binding signal intensity,[58],293
same,SPOT peptide array binding signal intensity,[59],6
same,SPOT peptide array binding signal intensity,[60],11
same,SPOT peptide array binding signal intensity,[61],1.5
same,SPOT peptide array binding signal intensity,[62],≤ 0
same,SPOT peptide array binding signal intensity,[63],60
same,SPOT peptide array binding signal intensity,[64],7
same,SPOT peptide array binding signal intensity,[65],708
same,SPOT peptide array binding signal intensity,[66],2460
same,SPOT peptide array binding signal intensity,[67],96.8
same,SPOT peptide array binding signal intensity,[68],29
same,SPOT peptide array binding signal intensity,[69],5
same,SPOT peptide array binding signal intensity,[70],71
same,SPOT peptide array binding signal intensity,[71],7.5
same,SPOT peptide array binding signal intensity,[72],2.33
same,SPOT peptide array binding signal intensity,[73],≤ 0
same,SPOT peptide array binding signal intensity,[74],3
